# Paper PMC13083723 (Patterns, 2026)
# The campaign covered roughly 5,400 compounds. About 190 (3.5%) showed an effect of 50% or more. This excerpt belongs to a sample that is enriched for strong results.
# Test system: Vero-E6
# Assay: primary screen, phospholipidosis by LipidTOX staining; higher = more effect of the substance
# Details: 10 µM
# Description: To measure drug-induced PLD in Vero-E6 cells, we used the HCS LipidTOX Red Phospholipidosis Detection Reagent (Invitrogen, #H34351), which is non-toxic to cell growth and remains well retained after aldehyde fixation. In this setup, compounds (at 10 μM concentration) and controls (amiodarone: 10 μM concentration; DMSO: 0.1 v/v %) were added to clear-bottom, 384-well plates (PhenoPlate 384-well, black, optically clear flat bottom, tissue-culture treated, Revvity #6057302) using the Echo Liquid Handler (Labcyte).
row,Compound,result_ITMP [%]
1,C[C@@H]1CN([C@H]2CC[C@](C#N)(c3ccc(F)cc3)CC2)CC[C@]1(C(=O)O)c1ccccc1,-9.01
2,Cc1onc(O)c1C[C@H](N)C(=O)O [R4A_0004356_001 / SPE_K92493880],-0.72
3,C[C@H]1CCC/C=C/[C@@H]2C[C@H](O)C[C@H]2[C@H](O)/C=C/C(=O)O1,-2.38
4,Oc1ccc2c3c1O[C@H]1c4[nH]c5ccccc5c4C[C@@]4(O)[C@@H](C2)N(CC2CC2)CC[C@]314,37.4
5,C[N@+]1(CC2CC2)CC[C@]23c4c5ccc(O)c4O[C@H]2C(=O)CC[C@@]3(O)[C@H]1C5,0.23
6,COC(=O)C[C@](O)(CCC(C)(C)O)C(=O)O[C@@H]1C(OC)=C[C@]23CCCN2CCc2cc4c(cc2[C@H]13)OCO4,-10.1
7,C#C[C@]1(O)CC[C@H]2[C@@H]3CCC4=CC(=O)CC[C@]4(C)[C@H]3CC[C@@]21C,-7.32
8,C=CC[C@]1(O)CC[C@H]2[C@@H]3CCC4=CCCC[C@@H]4[C@H]3CC[C@@]21C,0.46
9,CN1[C@@H]2CC[C@H]1C[C@@H](OC(=O)c1cc(Cl)cc(Cl)c1)C2,9.65
10,COc1cc2c(cc1OC)[C@@]13CCN4CC5=CCO[C@H]6CC(=O)N2[C@H]1[C@H]6[C@H]5C[C@H]43,1.12
11,CN(CCc1ccc(Cl)c(Cl)c1)CCN1CCCC1,51.3
12,CN1C[C@H](CNC(=O)OCc2ccccc2)C[C@@H]2c3cccc4c3c(cn4C)C[C@H]21,61.8
13,CCN1C[C@]2(COC(=O)c3ccccc3N3C(=O)C[C@H](C)C3=O)CC[C@H](OC)[C@@]34[C@@H]5C[C@H]6[C@H](OC)[C@@H]5[C@](O)(C[C@@H]6OC)[C@@](O)([C@@H](OC)[C@H]23)[C@@H]14,0.37
14,CC(=O)OC[C@]12CCC(C)=C[C@H]1O[C@@H]1[C@H](O)[C@@H](OC(C)=O)[C@@]2(C)[C@]12CO2,-25.8
15,CCCOC(C(=O)OC1CCN(C)CC1)(c1ccccc1)c1ccccc1,63.8
